The full data set covers some 7,900 targets. This sample favours those with a hit. About 0.6% of all pairs of compound and target were hits.
What follows are targets tested with CC1=C(C=C(C=C1)NC(=O)C2=CC(=CC=C2)C(C)(C)C#N)NC3=CC4=C(C=C3)N=CN(C4=O)C (assay: log2 fold change, soluble protein after heating vs DMSO (PISA); higher = thermal stabilisation; K562 cells, 10 uM, 30 min; active = over 0.2 and 3.5 SD of the protein, either way, in both replicates (recomputed)).
In short: (§1)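 K562 cells at 2×10^6 cells/mL were given 10 μM compound for 30 min. Aliquots then went through 3 min of heating across 48°C-58°C, were pooled, and were extracted in PBS with 0.5% NP-40 at 4°C, and the supernatant after 21,000xg for 90 min was quantified by TMTpro 16plex LC-MS/MS with channel sums equalised. Thermal stability relative to control samples, from duplicates, is given as log2 fold change.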
UniProt Q13428, sequence (Q13428 whole entry, looked up): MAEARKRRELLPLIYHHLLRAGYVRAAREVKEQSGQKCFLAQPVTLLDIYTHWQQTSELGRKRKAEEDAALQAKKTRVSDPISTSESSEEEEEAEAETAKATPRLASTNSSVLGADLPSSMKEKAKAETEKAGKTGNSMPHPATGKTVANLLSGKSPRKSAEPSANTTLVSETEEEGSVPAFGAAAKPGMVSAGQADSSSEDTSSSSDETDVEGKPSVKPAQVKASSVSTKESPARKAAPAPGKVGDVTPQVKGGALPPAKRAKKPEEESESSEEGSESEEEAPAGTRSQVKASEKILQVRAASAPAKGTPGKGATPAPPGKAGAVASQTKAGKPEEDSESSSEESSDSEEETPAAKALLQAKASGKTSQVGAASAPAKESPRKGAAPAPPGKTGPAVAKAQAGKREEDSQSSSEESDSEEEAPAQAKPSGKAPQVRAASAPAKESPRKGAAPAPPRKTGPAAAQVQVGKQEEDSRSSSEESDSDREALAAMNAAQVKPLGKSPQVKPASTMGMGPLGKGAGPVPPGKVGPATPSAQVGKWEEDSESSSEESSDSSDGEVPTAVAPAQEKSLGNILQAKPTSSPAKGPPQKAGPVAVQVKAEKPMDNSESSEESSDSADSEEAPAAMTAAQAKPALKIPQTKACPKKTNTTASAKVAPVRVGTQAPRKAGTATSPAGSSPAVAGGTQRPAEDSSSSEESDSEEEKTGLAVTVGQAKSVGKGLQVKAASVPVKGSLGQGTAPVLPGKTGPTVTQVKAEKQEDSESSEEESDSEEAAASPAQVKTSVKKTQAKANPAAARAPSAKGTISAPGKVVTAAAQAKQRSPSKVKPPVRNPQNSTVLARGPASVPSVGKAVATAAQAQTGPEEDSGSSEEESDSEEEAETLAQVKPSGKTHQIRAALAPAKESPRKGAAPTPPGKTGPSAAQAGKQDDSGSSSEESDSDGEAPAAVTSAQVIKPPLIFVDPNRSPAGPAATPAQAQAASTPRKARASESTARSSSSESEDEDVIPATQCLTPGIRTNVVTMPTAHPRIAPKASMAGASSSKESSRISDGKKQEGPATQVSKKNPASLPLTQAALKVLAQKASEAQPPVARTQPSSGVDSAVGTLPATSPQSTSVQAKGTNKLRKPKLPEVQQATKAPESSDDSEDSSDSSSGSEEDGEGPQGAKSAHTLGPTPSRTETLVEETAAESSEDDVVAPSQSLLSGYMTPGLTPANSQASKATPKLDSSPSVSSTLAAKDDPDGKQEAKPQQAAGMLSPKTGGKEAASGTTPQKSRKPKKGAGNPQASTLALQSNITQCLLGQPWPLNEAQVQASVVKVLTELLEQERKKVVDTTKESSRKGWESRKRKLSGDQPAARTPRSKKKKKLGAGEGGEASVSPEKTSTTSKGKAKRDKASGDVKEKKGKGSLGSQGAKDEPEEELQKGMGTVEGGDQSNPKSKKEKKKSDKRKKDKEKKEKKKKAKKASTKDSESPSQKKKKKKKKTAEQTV
UniProt Q9Y2H1, sequence (Q9Y2H1 whole entry, looked up): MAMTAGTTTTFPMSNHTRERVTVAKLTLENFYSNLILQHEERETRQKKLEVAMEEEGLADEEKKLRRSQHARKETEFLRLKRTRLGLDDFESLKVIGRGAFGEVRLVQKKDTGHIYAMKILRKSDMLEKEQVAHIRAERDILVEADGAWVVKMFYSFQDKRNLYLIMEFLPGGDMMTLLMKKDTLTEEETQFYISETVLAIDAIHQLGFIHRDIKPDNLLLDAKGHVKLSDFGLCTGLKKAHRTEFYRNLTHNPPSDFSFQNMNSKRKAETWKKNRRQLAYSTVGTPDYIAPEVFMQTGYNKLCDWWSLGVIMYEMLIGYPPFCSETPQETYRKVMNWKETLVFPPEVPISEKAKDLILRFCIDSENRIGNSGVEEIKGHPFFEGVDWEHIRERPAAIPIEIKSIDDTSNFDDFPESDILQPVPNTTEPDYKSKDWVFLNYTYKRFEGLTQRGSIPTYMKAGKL
UniProt Q9Y6J9, sequence (Q9Y6J9 whole entry, looked up): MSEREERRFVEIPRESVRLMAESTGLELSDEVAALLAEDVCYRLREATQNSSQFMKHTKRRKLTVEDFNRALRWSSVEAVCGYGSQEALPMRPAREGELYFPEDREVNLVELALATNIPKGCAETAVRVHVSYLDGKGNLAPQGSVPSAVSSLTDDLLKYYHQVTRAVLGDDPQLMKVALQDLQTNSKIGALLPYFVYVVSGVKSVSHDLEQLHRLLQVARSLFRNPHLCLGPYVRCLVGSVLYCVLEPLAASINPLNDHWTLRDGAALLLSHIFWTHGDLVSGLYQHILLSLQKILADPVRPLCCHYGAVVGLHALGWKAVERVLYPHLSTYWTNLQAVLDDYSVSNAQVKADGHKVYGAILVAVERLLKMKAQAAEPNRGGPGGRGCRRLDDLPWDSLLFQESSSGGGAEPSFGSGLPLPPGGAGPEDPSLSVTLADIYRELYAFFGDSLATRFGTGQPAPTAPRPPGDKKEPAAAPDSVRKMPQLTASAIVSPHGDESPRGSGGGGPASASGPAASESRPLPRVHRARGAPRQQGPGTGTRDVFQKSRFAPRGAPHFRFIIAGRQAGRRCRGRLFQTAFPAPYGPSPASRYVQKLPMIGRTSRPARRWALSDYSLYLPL
UniProt O60271, sequence (O60271 whole entry, looked up): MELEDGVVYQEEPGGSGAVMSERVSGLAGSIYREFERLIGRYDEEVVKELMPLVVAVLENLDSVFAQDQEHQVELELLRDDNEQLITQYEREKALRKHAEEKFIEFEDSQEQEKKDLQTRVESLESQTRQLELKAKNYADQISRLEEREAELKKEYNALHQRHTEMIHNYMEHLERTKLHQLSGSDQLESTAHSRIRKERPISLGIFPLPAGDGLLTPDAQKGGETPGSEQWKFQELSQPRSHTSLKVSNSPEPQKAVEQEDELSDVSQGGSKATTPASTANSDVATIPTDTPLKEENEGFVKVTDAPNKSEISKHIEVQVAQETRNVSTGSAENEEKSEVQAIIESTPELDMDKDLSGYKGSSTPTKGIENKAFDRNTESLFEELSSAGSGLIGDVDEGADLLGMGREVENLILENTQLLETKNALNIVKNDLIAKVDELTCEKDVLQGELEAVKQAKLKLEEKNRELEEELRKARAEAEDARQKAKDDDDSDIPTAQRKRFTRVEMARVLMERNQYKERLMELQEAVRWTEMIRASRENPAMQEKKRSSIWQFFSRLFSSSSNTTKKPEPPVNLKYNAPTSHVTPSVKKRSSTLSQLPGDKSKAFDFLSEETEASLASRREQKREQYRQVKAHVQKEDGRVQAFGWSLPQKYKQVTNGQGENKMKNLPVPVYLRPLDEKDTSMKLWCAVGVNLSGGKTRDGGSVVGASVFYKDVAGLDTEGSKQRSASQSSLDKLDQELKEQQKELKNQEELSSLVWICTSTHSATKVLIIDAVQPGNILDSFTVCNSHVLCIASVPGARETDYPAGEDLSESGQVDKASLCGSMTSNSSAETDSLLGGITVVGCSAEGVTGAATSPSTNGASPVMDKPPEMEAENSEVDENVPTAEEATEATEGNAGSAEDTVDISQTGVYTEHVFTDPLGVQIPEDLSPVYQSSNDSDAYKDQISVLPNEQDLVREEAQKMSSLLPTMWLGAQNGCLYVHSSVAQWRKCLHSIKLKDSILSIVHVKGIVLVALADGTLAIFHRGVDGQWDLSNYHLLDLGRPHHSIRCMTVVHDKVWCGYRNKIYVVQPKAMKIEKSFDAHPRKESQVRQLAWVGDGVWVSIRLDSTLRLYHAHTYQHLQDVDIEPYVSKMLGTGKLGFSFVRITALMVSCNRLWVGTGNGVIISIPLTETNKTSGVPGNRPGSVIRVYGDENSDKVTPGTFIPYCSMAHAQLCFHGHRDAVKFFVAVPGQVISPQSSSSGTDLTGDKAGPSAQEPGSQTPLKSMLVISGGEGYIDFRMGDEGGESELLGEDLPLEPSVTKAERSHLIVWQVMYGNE
UniProt O76062, sequence (O76062 whole entry, looked up): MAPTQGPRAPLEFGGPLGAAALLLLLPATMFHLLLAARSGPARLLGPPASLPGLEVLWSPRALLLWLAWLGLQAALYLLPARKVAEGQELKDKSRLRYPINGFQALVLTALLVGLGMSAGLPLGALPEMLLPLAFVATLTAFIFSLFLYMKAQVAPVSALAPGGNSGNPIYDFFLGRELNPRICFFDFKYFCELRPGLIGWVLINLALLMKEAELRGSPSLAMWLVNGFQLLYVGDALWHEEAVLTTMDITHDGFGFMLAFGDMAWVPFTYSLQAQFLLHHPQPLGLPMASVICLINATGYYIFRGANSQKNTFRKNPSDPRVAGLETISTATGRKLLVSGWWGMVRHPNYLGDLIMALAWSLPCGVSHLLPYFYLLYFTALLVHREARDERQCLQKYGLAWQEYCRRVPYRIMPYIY
UniProt Q8IWA5, sequence (Q8IWA5 whole entry, looked up): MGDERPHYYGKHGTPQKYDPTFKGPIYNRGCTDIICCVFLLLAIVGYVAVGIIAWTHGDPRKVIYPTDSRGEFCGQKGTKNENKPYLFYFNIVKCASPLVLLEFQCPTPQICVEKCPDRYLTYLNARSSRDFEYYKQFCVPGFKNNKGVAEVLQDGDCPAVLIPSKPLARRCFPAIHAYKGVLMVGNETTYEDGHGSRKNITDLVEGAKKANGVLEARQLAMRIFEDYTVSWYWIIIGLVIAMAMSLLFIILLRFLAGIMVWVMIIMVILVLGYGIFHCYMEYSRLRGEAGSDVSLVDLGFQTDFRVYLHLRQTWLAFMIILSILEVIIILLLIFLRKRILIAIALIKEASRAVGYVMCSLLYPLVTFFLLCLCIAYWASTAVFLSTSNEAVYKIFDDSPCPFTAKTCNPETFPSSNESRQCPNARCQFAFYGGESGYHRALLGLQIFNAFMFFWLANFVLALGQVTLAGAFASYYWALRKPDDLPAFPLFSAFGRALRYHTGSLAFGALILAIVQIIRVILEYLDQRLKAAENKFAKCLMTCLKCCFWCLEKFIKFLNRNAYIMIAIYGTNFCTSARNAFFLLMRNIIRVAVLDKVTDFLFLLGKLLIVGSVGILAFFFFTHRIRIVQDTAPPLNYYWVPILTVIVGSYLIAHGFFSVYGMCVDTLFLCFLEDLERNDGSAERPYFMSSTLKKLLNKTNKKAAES
For SMDT1 (UniProt Q9H4I9), the log2 fold change was 0.137 (inactive). For SLC35B1 isoform 2 (UniProt P78383), the log2 fold change was 0.165 (inactive). With SLC44A2 isoform 2 (UniProt Q8IWA5) the log2 fold change was 0.084 (inactive). In the case of SP2 (UniProt Q02086), the log2 fold change is reported as -0.032 (inactive). In the case of TCOF1 isoform 6 (UniProt Q13428), the log2 fold change is reported as 0.148 (inactive). SMARCB1 (UniProt Q12824) was tested, and the log2 fold change was 0.188 (inactive). SLC35B4 (UniProt Q969S0) was tested, and the log2 fold change was 0.018 (inactive). In the case of SYNE1 (UniProt Q8NF91), the log2 fold change is reported as -0.126 (inactive). For TATDN2 (UniProt Q93075), the log2 fold change was -0.256 (inactive). TCOF1 isoform 3 (UniProt Q13428) was tested, and the log2 fold change was -0.051 (inactive). For SNX2 isoform 2 (UniProt O60749), the log2 fold change was 0 (inactive). With SNRK (UniProt Q9NRH2) the log2 fold change was -0.029 (inactive). In the case of STK38L (UniProt Q9Y2H1), the log2 fold change is reported as -0.044 (inactive). With SRSF6 (UniProt Q13247) the log2 fold change was -0.012 (inactive). With TM7SF2 (UniProt O76062) the log2 fold change was 0.051 (inactive). With TAF6L (UniProt Q9Y6J9) the log2 fold change was -0.042 (inactive). SPAG9 isoform 4 (UniProt O60271) was tested, and the log2 fold change was 0.184 (inactive). With STK11IP (UniProt Q8N1F8) the log2 fold change was 0.095 (inactive).

The targets below were run with CC1=C(C=C(C=C1)NC(=O)C2=CC(=CC=C2)N(C)C)NC(=O)C3=CC=C(C=C3)O in the same assay as above.
In short: as §1
For TAOK2 (UniProt Q9UL54), the log2 fold change was 0.024 (inactive). In the case of SLC8B1 (UniProt Q6J4K2), the log2 fold change is reported as 0.038 (inactive). In the case of SYK (UniProt P43405), the log2 fold change is reported as 0.015 (inactive). With SLC35B1 isoform 2 (UniProt P78383) the log2 fold change was -0.109 (inactive). With SLC44A2 isoform 2 (UniProt Q8IWA5) the log2 fold change was -0.033 (inactive). In the case of TEX30 (UniProt Q5JUR7), the log2 fold change is reported as -0.182 (inactive). TCOF1 isoform 6 (UniProt Q13428) was tested, and the log2 fold change was -0.078 (inactive). For SYNE1 (UniProt Q8NF91), the log2 fold change was -0.051 (inactive). For SPIRE1 (UniProt Q08AE8), the log2 fold change was 0.013 (inactive). With TC2N (UniProt Q8N9U0) the log2 fold change was 0.077 (inactive). TCOF1 isoform 3 (UniProt Q13428) was tested, and the log2 fold change was 0.262 (inactive). For STK38L (UniProt Q9Y2H1), the log2 fold change was 0.165 (inactive). TM7SF2 (UniProt O76062) was tested, and the log2 fold change was 0.015 (inactive). With TAF6L (UniProt Q9Y6J9) the log2 fold change was 0.114 (inactive). With SPAG9 isoform 4 (UniProt O60271) the log2 fold change was -0.025 (inactive). TBP (UniProt P20226) was tested, and the log2 fold change was -0.04 (inactive). For THAP9 (UniProt Q9H5L6), the log2 fold change was 0.017 (inactive).
